Laboratory results from PubChem BioAssay (NCATS).
Several values for one entry are separate records, joined by “and”; a condition that tells them apart may be missing. Equal entries are not always repeated. Results filed as inconclusive are left out. Unmarked numbers belong to inactive results. Activity calls are given as the source filed them. Calls follow the shape of the dose curve; as a rule, active = well fitted curve in the direction sought with a large enough effect; inconclusive = small, poorly fitted or top-dose-only effect, or another doubt; inactive = no such curve, though single readings can be large; an effect the other way counts as inactive or inconclusive.

Experiments:
[1] = biological target: Cellular tumor antigen p53 (Homo sapiens) (UniProt P04637); test: Primary qHTS for small molecule compounds that upregulate eGFP-tagged delta133p53alpha (in N-terminal) cells. (AID 2060322); conditions: NCI-H358 eGFP-delta133p53alpha fluorescence, 24 h; activation: stronger effect = higher value; also: nearly all actives have a fitted effect of over 75% in size; also: potency is read from the fitted curve at half-maximal effect;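 as to activation: series mostly up to about 56 µM; 0% = DMSO vehicle and 100% = reference activator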
Cellular tumor antigen p53 (Homo sapiens), sequence (P04637 whole entry, looked up): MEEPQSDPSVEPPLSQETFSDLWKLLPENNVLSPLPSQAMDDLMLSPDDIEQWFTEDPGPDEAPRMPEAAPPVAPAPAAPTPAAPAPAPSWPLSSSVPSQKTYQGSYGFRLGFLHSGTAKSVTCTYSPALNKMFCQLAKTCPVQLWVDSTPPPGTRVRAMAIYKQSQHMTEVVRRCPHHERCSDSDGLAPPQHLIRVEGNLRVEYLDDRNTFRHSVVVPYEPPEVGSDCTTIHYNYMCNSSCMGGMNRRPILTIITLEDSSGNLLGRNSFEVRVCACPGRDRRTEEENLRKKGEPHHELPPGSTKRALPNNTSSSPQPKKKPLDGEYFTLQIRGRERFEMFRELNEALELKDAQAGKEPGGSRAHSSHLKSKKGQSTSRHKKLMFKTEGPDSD
Outline: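 NCI-H358 cells pre-induced 24 h with 10 ng/ml doxycycline to express N-terminal eGFP-delta133p53alpha, then dosed 24 h at 37C without doxycycline; fixed, Hoechst-stained, GFP intensity by laser scanning cytometry, normalized to DMSO (0%) and 57.5 uM 5-azacytidine (100%).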

[2] = biological target: Aldehyde dehydrogenase, mitochondrial (Homo sapiens) (UniProt P05091); test: qHTS for Inhibitors of the Aldehyde Dehydrogenase Family (ALDH2) Primary screen (AID 2061308);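 also: plate controls were vehicle for no effect and reference inhibitor for full effect; nearly all actives have a fitted effect of over 55% in size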
[3] = biological target: Retinaldehyde dehydrogenase 3 (Homo sapiens) (UniProt P47895); test: qHTS for Inhibitors of the Aldehyde Dehydrogenase Family (ALDH1A3) Primary screen (AID 2061315);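 also: plate controls were DMSO vehicle for no effect and reference inhibitor for full effect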
[4] = BET inhibitor-based combinations targeting novel dependencies in MECOM-rearranged (r) AML: SET-2 cell line (AID 2202231); conditions: SET-2 AML cells viability, CellTiter-Glo luminescence, 48 h; viability: stronger effect = lower value, concentration not given here; also: nearly all actives have a fitted effect of over 35% in size; also: potency is read from the fitted curve at half-maximal effect;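 as to viability: plate controls were DMSO treated cells for no effect and wells without cells for full effect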
Outline: (§1)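 Cells were plated at 500 per well and exposed to an 11-point dose series of each drug for 48 hr. Viability was measured by CellTiter-Glo luminescence, normalized to DMSO and empty-well controls, and summarized as AUC and per-cell-line Z-AUC.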

[5] = BET inhibitor-based combinations targeting novel dependencies in MECOM-rearranged (r) AML: OCI-AML3 cell line (AID 2202232); conditions: Potency: OCI-AML3 viability; also: nearly all actives have a fitted effect of over 35% in size; also: potency is read from the fitted curve at half-maximal effect
Outline: as §1

[6] = BET inhibitor-based combinations targeting novel dependencies in MECOM-rearranged (r) AML: MV-4-11 cell line (AID 2202233); also: nearly all actives have a fitted effect of over 45% in size; also: potency is read from the fitted curve at half-maximal effect
Outline: (§2)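 Activity is given as area under the curve and as Z-AUC, mean-centred within each cell line. It comes from 11-point dose curves normalized to DMSO and empty wells. CellTiter-Glo luminescence was read after 48 hr drug exposure of 500 cells/well.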

[7] = BET inhibitor-based combinations targeting novel dependencies in MECOM-rearranged (r) AML: AML-194 cell line (AID 2202237; also: nearly all actives have a fitted effect of over 40% in size; also: potency is read from the fitted curve at half-maximal effect)
Outline: as §1

[8] = BET inhibitor-based combinations targeting novel dependencies in MECOM-rearranged (r) AML: AML-191 cell line (AID 2202236; also: nearly all actives have a fitted effect of over 35% in size; also: potency is read from the fitted curve at half-maximal effect)
Outline: as §1

[9] = BET inhibitor-based combinations targeting novel dependencies in MECOM-rearranged (r) AML: UCSD-AML1 cell line (AID 2202235); also: nearly all actives have a fitted effect of over 40% in size; also: potency is read from the fitted curve at half-maximal effect
Outline: as §2

[10] = BET inhibitor-based combinations targeting novel dependencies in MECOM-rearranged (r) AML: HNT-34 cell line (AID 2202234); also: nearly all actives have a fitted effect of over 35% in size; also: potency is read from the fitted curve at half-maximal effect
Outline: as §2

| SMILES | activation [1] | Potency [2] | Potency [3] | Potency [4] | Potency [5] | Potency [6] | Potency [7] | Potency [1] | viability [4] | Potency [8] | Potency [9] | Potency [10] |
| --- | --- | --- | --- | --- | --- | --- | --- | --- | --- | --- | --- | --- |
| COc1cc(C(=O)N2CCC(N3CCN(C)CC3)CC2)ccc1Nc1ncc2c(n1)N(C)c1ccccc1C(=O)N2C | -6.3% and 0.893% | inactive | inactive | 6.61 µM (active) | 2.35 µM (active) | 1.48 µM (active) | 16.6 µM (active) |  |  |  |  |  |
| NCCOc1cc(C(=O)Nc2cc(OCCN)c3ccccc3n2)nc(C(=O)Nc2cc(OCCN)c3ccccc3n2)c1 |  | inactive | inactive |  | inactive | 16.6 µM (active) |  | 0.193 µM (active) | 78% | inactive |  |  |
| Cc1ccc2c(c1)C(=O)[C@]1(O)CCN(c3ccccc3)C1=N2 | -1.14% and -10.7% | inactive | inactive |  | 18.6 µM (active) | 23.5 µM (active) | 16.6 µM (active) |  | 110% | 23.5 µM (active) | inactive |  |
| CC(C)c1cnn2c(NCc3ccccc3)cc(N[C@@H](CO)[C@H](O)CO)nc12 |  | inactive | inactive | 0.296 µM (active) | 0.468 µM (active) |  | 0.372 µM (active) | 544 nM (active) and 1.51 µM (active) |  | 0.296 µM (active) | 0.372 µM (active) | 0.296 µM (active) |
| CNC(=O)c1ccc2cc(C3(O)CCn4cncc43)ccc2c1 (stereo not given) | -1.49% and -0.893% | inactive | inactive |  | inactive |  | inactive |  | 115% | inactive | inactive | inactive |
| CCOC(=O)[C@H]1O[C@@H]1C(=O)N[C@@H](CC(C)C)C(=O)NCCC(C)C | 4.33% | inactive | inactive |  | 18.6 µM (active) | 14.8 µM (active) |  |  | 108% | inactive | inactive |  |
| NC(=O)c1cccc2[nH]c(-c3ccc([C@H]4CCCN4)cc3F)nc12 | 28.6% | inactive | inactive | 20.9 µM (active) | 20.9 µM (active) | 16.6 µM (active) |  |  |  | 16.6 µM (active) | inactive |  |
| Cn1ncc2cc(-c3cnc(N)c(Cl)c3N3CCC4(CCNC4=O)CC3)ccc21 | -11.6% | inactive | inactive |  | inactive | 5.25 µM (active) |  |  | 103% | 0.296 µM (active) | 10.5 µM (active) |  |
| N[C@@H](Cc1cc(I)c(Oc2cc(I)c(O)c(I)c2)c(I)c1)C(=O)O | -1.69% and -8.29% and -5.67% | inactive | inactive |  | inactive | inactive | inactive |  | 108% | inactive | inactive |  |
| Cc1ccc(C(=O)Nc2ccc(Oc3cc4cnn(C)c4cc3-c3cn[nH]c3)c(F)c2)c(=O)n1-c1ccc(F)cc1 |  | inactive | inactive | 11.8 µM (active) | 5.25 µM (active) | 0.0053 µM (active) |  | 15.1 µM (active) |  | 6.61 µM (active) | 5.25 µM (active) |  |
| C1=C/COCc2cc(ccc2OCCN2CCCC2)Nc2nccc(n2)-c2cccc(c2)COC/1 |  | inactive | inactive | 4.17 µM (active) | 3.32 µM (active) |  | 2.35 µM (active) | 15.3 µM (active) |  | 1.86 µM (active) | 1.18 µM (active) | 2.09 µM (active) |
| CCc1ccc(C(=O)Nc2cc(CN3CCN(C)CC3)cc(C(F)(F)F)c2)cc1C#Cc1cnc2ccnn2c1 |  | inactive | inactive | 14.8 µM (active) | 10.5 µM (active) | 7.42 µM (active) | 5.9 µM (active) | 19 µM (active) |  | 5.9 µM (active) |  |  |
| Cc1cc(Nc2cc(N3CCN(C)CC3)nc(/C=C/c3ccccc3)n2)n[nH]1 |  | inactive | inactive | 13.2 µM (active) | 8.33 µM (active) | 0.132 µM (active) | 1.18 µM (active) | 30.1 µM (active) |  |  | 2.95 µM (active) |  |
| CC1(C)CCC(CN2CCN(c3ccc(C(=O)NS(=O)(=O)c4ccc(NCC5CCOCC5)c([N+](=O)[O-])c4)c(Oc4cnc5[nH]ccc5c4)c3)CC2)=C(c2ccc(Cl)cc2)C1 | -10.9% | inactive | inactive |  | 3.72 µM (active) | 0.118 µM (active) | 4.68 µM (active) |  | 114% | 18.6 µM (active) |  |  |
| O=C(Nc1ccc(Oc2ccnc3[nH]ccc23)c(F)c1)c1cccn(-c2ccc(F)cc2)c1=O | -27.3% and -22.3% | inactive | inactive |  | 13.2 µM (active) | 0.0295 µM (active) | 8.33 µM (active) |  | 106% | 2.35 µM (active) | inactive |  |
| CCc1c2c(nc3ccc(O)cc13)-c1cc3c(c(=O)n1C2)COC(=O)[C@]3(O)CC |  | inactive | inactive | 0.0166 µM (active) | 0.0093 µM (active) | 0.0093 µM (active) | 0.0118 µM (active) | 1.51 µM (active) |  | 0.0093 µM (active) | 0.0083 µM (active) |  |

| SMILES | activation [1] | Potency [2] | Potency [3] | Potency [4] | Potency [5] | Potency [6] | Potency [7] | Potency [1] | viability [4] | Potency [8] | Potency [9] | Potency [10] |
| --- | --- | --- | --- | --- | --- | --- | --- | --- | --- | --- | --- | --- |
| CC(C)C[C@H](CO)Nc1nc(S[C@@H](C)c2ccccc2)nc2nc(N)sc12 | 5.67% | inactive | inactive | 23.5 µM (active) | 26.3 µM (active) | 26.3 µM (active) |  |  |  |  | inactive |  |
| CC(C)(C)C(=O)Oc1ccc2c(c1)nc(NC(=O)c1cccc([N+](=O)[O-])c1)n2CCCO | 12% | inactive | inactive |  | inactive | 2.95 µM (active) | inactive |  | 111% |  | inactive |  |
| Cn1cc(-c2[nH]c3cc(NC(=O)[C@H](N)C4CCCCC4)cc4c3c2C=NNC4=O)cn1 | 23.5% | inactive | inactive | 16.6 µM (active) | 5.25 µM (active) |  |  |  |  |  | 1.05 µM (active) | 1.05 µM (active) |
| C=C1C(=O)[C@@]23C(CC[C@@H]1[C@H]2O)[C@@]12CO[C@]3(O)[C@@H](O)[C@@H]1C(C)(C)CC[C@@H]2O (stereo not given in full) |  | inactive | inactive | 9.34 µM (active) | 3.32 µM (active) | 2.63 µM (active) | 11.8 µM (active) | 27.3 µM (active) |  | 8.33 µM (active) | 5.9 µM (active) |  |
| CS(=O)(=O)N1CCC(NC(=O)c2[nH]ncc2NC(=O)c2c(Cl)cccc2Cl)CC1 |  | inactive | inactive | 2.35 µM (active) | 1.48 µM (active) | 0.59 µM (active) | 1.86 µM (active) | 3.01 µM (active) |  | 1.18 µM (active) | 1.48 µM (active) |  |
| C=CC(=O)Nc1cccc(Oc2nc(Nc3ccc(N4CCN(C)CC4)cc3)ncc2Cl)c1 |  | inactive | inactive | 14.8 µM (active) | 7.42 µM (active) | 1.86 µM (active) | 5.25 µM (active) | 9.68 µM (active) and 13.5 µM (active) |  | 5.9 µM (active) | 4.17 µM (active) |  |
| N#C[C@@H]1C[C@@H]2C[C@@H]2N1C(=O)[C@@H](N)C12CC3CC(CC(O)(C3)C1)C2 | -3% | inactive | inactive |  | inactive |  |  |  | 110% |  |  | inactive |
| CC(C)n1nc(-c2ccc3oc(N)nc3c2)c2c(N)ncnc21 | 5.06% and 13.4% | inactive | inactive | 0.148 µM (active) | 0.417 µM (active) |  |  |  |  |  | 0.0118 µM (active) | 0.0235 µM (active) |
| CCOC(=O)c1ccnc(CNCC(=O)N(CC)CCN(C)C)c1 | 8.33% | inactive | inactive |  | inactive | inactive | inactive |  | 104% | inactive | inactive |  |
| COc1cc2nc(-c3cc(F)ccc3O)nc(N[C@@H]3CNC[C@H]3C(C)(C)O)c2cc1OC |  | inactive | inactive | 6.61 µM (active) | 7.42 µM (active) | 0.0066 µM (active) | 6.61 µM (active) | 21.3 µM (active) |  | 5.25 µM (active) | 4.17 µM (active) |  |
| CN1CCN(c2ccc(C(=O)Nc3n[nH]c4ccc(Cc5cc(F)cc(F)c5)cc34)c(NC3CCOCC3)c2)CC1 |  | inactive | inactive | 16.6 µM (active) | 11.8 µM (active) | 0.468 µM (active) | 1.48 µM (active) | 30.1 µM (active) and 216 nM (active) |  |  | 3.32 µM (active) |  |
| CC[C@]12C=CCN3CC[C@@]4(c5cc([C@@]6(C(=O)OC)C[C@H]7C[C@@H](C(C)(F)F)CN(Cc8c6[nH]c6ccccc86)C7)c(OC)cc5N(C)[C@H]4[C@@](O)(C(=O)OC)[C@@H]1OC(C)=O)[C@@H]32 |  | inactive | inactive | 0.783 µM (active) | 0.124 µM (active) | 0.197 µM (active) | 0.139 µM (active) | 0.199 µM (active) |  | 0.0698 µM (active) | 0.139 µM (active) |  |
| CCn1c(-c2nonc2N)nc2cncc(CNC3CCNCC3)c21 | -16.3% and 6.25% | inactive | inactive |  | 1.66 µM (active) | 2.63 µM (active) | 4.68 µM (active) |  | 103% | 1.86 µM (active) | 5.9 µM (active) |  |
| Cc1cnc(-c2cc(N3CCN(C(=O)CCS(C)(=O)=O)CC3)ncc2Cl)c(C)c1 | 20.4% and -10.5% | inactive | inactive |  | inactive | inactive |  |  | 112% | inactive | inactive |  |
| c1ccc2c(Oc3nc(Nc4ccc(N5CCOCC5)cc4)c4ncn(C5CCCCC5)c4n3)cccc2c1 | 9.2% and -7.64% | inactive | inactive |  | inactive | 7.42 µM (active) | inactive |  | 101% | inactive | inactive |  |
| CCS(=O)(=O)N1CCN(c2ccc(Nc3ncc(C(N)=O)c(NC4CC4)n3)cc2)CC1 | 25.7% | inactive | inactive | 4.17 µM (active) | 13.2 µM (active) | 0.417 µM (active) | 4.68 µM (active) |  |  | 4.68 µM (active) | 0.372 µM (active) |  |
